# Key:
# Format in all cases: functional
# Plasmodium falciparum [1] = experiment: GSK_TCMDC: Inhibition of Plasmodium falciparum 3D7 in whole red blood cells, using parasite LDH activity as an index of growth. Test compounds present at 2uM
# Plasmodium falciparum [2] = experiment: GSK_TCMDC: Inhibition of Plasmodium falciparum Dd2 in whole red blood cells, using parasite LDH activity as an index of growth. Test compounds present at 2uM
# HepG2 = experiment: GSK_TCMDC: Percent inhibition of human HepG2 cell line. Test compounds present at 10uM.
Compound,Inhibition (Plasmodium falciparum [1]) [%],Inhibition (Plasmodium falciparum [2]) [%],Inhibition (HepG2) [%]
COc1ccc2nccc(N3CCN(CCNCc4ccc5c(n4)NC(=O)CS5)CC3)c2n1.Cl,100,67,10
Cc1ccc(CNC(=O)[C@H](Cc2ccccc2)Nc2cc(C)nc(NCc3ccccc3C)n2)cc1.O=C(O)C(F)(F)F,97,50,23
CCn1nc(C(=O)NC2CCOc3ccccc32)c2ccccc2c1=O (centres undefined),86,59,13
Cc1cccc(-c2nc3cc(NC(=O)c4ccc([N+](=O)[O-])o4)ccc3o2)c1,94,73,8
COc1ccccc1C1CC(c2ccccc2)=NN1C(=O)c1ccco1 (centres undefined),97,95,12
Cc1ccc2c(N/N=C/c3ccccc3[N+](=O)[O-])cc(C)nc2c1,100,100,13
CCC(CO)NCC(O)Cn1c2ccc(Cl)cc2c2cc(Cl)ccc21 (centres undefined),96,88,11
Cc1cccc2nc(-c3cccc(-c4ccc(CN5CCCC5CN)cc4)c3)[nH]c12.O=C(O)C(F)(F)F (centres undefined),100,47,19
Br.CCc1c(CCNCCCCCCNCCc2ccc(Br)cc2)ccc(O)c1O,95,1,11
Cc1nc2c(c(O)c1Cl)-c1ccc(Oc3cccc(C(F)(F)F)c3)cc1C2=O,98,97,25
Cc1nc(N)nc(N)c1-c1ccc(Br)cc1,98,1,46
CC(CN1CCN(C)CC1)C(=O)Nc1ccc(-c2ccc(-c3nc4ccccc4[nH]3)s2)cc1 (centres undefined),100,79,5
COc1cc(C2C(Oc3ccccc3)C(=O)N2Cc2ccc(F)cc2)cc(OC)c1OC (centres undefined),100,97,0
Cn1nc(-c2ccc(NC(=O)Nc3cc(C(F)(F)F)ccc3F)c(F)c2)c2cnc(NCCCn3ccnc3)nc21.O=C(O)C(F)(F)F,100,97,45
CC(C)CCC[C@@H]([C@@H](CC1CCCCC1)C(=O)N[C@@H](CCCCNC(=O)OCc1ccccc1)C(=O)Nc1nccs1)N(O)C=O,98,90,0
O=C(Cn1cnc2c(nnn2Cc2ccccc2F)c1=O)Nc1ccc2c(c1)OCCO2,86,1,0
CC(=O)N[C@H](C(=O)Nc1ccc(-c2ccc(-c3nc4cc(C(F)(F)F)ccc4[nH]3)cc2)cc1)C(C)C,88,76,24
O=C(Nc1ccc(Cl)c(Cl)c1)N[C@H]1CCN(CCCCCNC(=O)C2CC2c2ccc(Cl)c(Cl)c2)C1 (some centres undefined),93,8,42
Cc1nc(N)nc(N)c1-c1ccc(Cl)c(Cl)c1 [METOPRINE],95,0,66
CC(C)C1=C[C@H]2C[C@]3(C4OCCO4)[C@@H]4CC[C@@H](C)[C@H]4C[C@@]2(C(=O)OCC2COCO2)[C@]13C(=O)OC(c1ccccc1)c1ccccc1 (some centres undefined),92,96,2
Cc1cc(N[C@@H](Cc2ccccc2)C(=O)NCc2cccc(F)c2)nc(NCCCOC(C)C)n1.O=C(O)C(F)(F)F,100,94,10
Cl.O=C(Nc1ccnc2ccccc12)NC1CCN(CCc2ccccc2)CC1,100,43,7
Cl.Cl.N=C(N)c1ccc(-c2cc(-c3cccc(C(=N)N)c3)on2)cc1,96,45,7
CC(C)c1ccc(CN2CCC(CNC(=O)c3cc(-c4ccccc4F)cs3)C2)cc1.O=C(O)C(F)(F)F (centres undefined),100,29,32
COc1cc(C)cc(CN2CCC(Cc3ccccc3)CC2)c1O,97,94,35
COc1ccc(C(=O)CCC(=O)N(Cc2ccc(-c3ccc(CNCCc4ccc(S(C)(=O)=O)cc4)cn3)cc2)C2CC3CCC2C3)cc1F.O=C(O)C(F)(F)F (centres undefined),97,34,5
Cn1cncc1C(=O)Nc1cccc(-c2cccc(-c3nc4cc(F)ccc4[nH]3)c2)c1,100,45,16
Br.Cc1ccc(OCCCCON2C(=N)N=C(N)NC2(C)C)cc1C,94,97,61

# Reference: ChEMBL document CHEMBL1157539, “Thousands of chemical starting points for antimalarial lead identification” (Nature, 2010)
